Experimental data reported in the supplement of paper PMC10338343.
± gives the standard deviation. The full ranking holds about 8,200 sequences; the median of “pre-steady-state target cleavage rate” is about 0.024, and the highest 2% start at about 1.3. The sample holds the highest values, similar sequences and a random draw of the others, so the mix is not that of the screen.

System: MIWI (PIWIL1) piRISC loaded with L1MC piRNA (30 nt)
Assay: pre-steady-state target cleavage rate (min^-1); MIWI and MILI are mouse PIWI proteins and EfPiwi is from a freshwater sponge; tags in brackets are library labels; higher = faster piRNA-guided slicing of the target
Conditions: guide: L1MC piRNA 5'p-UAACUAAAUACUAUGCAAGCUGUAGGUCCU
Procedure, shortened: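 The pre-steady-state cleavage rate was derived from a burst-and-steady-state fit of Cleave-'n-Seq data. For these assays, 1 nM active affinity-purified piRISC loaded with a single synthetic guide was mixed with […] a transcribed, DNA-blocked target RNA library in HEPES–potassium acetate buffer at 33 °C, with or without 500 nM GTSF1 partner protein, for 0–8 or 0–960 min. Sequencing counts of uncleaved targets were normalised to depth and to weakly complementary targets, and k3 was capped at 0.0001 min^-1 after three trials were pooled.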

[1] = auxiliary factor: 500 nM mouse GTSF1
[2] = auxiliary factor: none (no GTSF1)
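Note: 1 nM active piRISC with 0.1 nM target library at 33 °C single turnover.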

Sequence | pre-steady-state target cleavage rate [1] | pre-steady-state target cleavage rate [2]
AGGACCUACAGCAACCAUAGUAUUUAGUUA | 0.426 ± 0.039 | 
UCCUCCUACUGCUUGCUUAGUAUUUAGUUA | 1.06 ± 0.04 | 0.03 ± 0.0053
UCCACCUACAGCUUGGUAAGUAUUUAGUUA | 0.0619 ± 0.011 | 
UGGACCUACAUCUUGCAUAGUAUUUAGUUA | 1.38 ± 0.043 | 0.0737 ± 0.012
UCCUGGUACACCUUGCAUAGUAAUUAGUUA | 0.546 ± 0.1 | 0.00728 ± 0.0025
UCCUGCAACAGCUUGCAUAGUAUUUAGAAA | 0.429 ± 0.059 | 0.00469 ± 0.0034
UGGACCUACAGCUAGGAUAGUAUUUAGUUA | 1.39 ± 0.068 | 0.00938 ± 0.0019
AGGACCUACAGCUUGCUAGUAUUUAGUUA | 0.179 ± 0.041 | 0.00501 ± 0.0024
AGCACCUAGAGCUUGCAUAGUAUUUAGUUA | 1.47 ± 0.37 | 0.00468 ± 0.0035
UCCUGGUACAGCUUGCAAAGUAUUAAGUUA | 0.35 ± 0.049 | 0.0147 ± 0.0043
UGGACCUACUGCUUGCAUAGUAUUUAGUAA | 0.708 ± 0.039 | 0.0421 ± 0.008
UGGACCUACAGGUUGCAAAGUAUUUAGUUA | 1.33 ± 0.082 | 0.02 ± 0.0043
UCGACGUACAGCUUGCUUAGUAUUUAGUUA | 1.63 ± 0.09 | 0.0366 ± 0.0073
UCCUGGAACAGCUUGCAUAAUAUUUAGUUA | 0.559 ± 0.045 | 0.0418 ± 0.0079
UCCUGGAUGUCGAUGCAUAGUAUUUGAGUUA | 0.0114 ± 0.0044 | 
UCGAGCUUCAGCUUGCAUAGUAUUUAGUUA | 1.12 ± 0.046 | 0.0555 ± 0.0099
UGGAACCUACAGCUUGCAUAGUAUUUAGUUA | 1.41 ± 0.1 | 0.0747 ± 0.016

Sequence | pre-steady-state target cleavage rate [1] | pre-steady-state target cleavage rate [2]
UCCUGGAACAGCUUGCAUAGUAUUAUGUUA | 0.169 ± 0.023 | 0.013 ± 0.0044
UCCUGCUACAGCUUGCAUUGAAUUUAGUUA | 0.168 ± 0.012 | 0.00991 ± 0.0044
UCCUGGAACAGCUUGCAUAGUAUUAUCUUA | 0.141 ± 0.028 | 0.00408 ± 0.0029
UCGACCUACAGCUUGCUAUAGUAUUUAGUUA | 0.0661 ± 0.018 | 
UCGACCUACAGCUUGCAUAGUAUUUAGUCA | 0.947 ± 0.041 | 0.0656 ± 0.013
UCCUGGAUGUCGUUGCAUAGUAUUUAGUUUA | 0.022 ± 0.0057 | 0.00499 ± 0.003
AGGACCUUCAGCUUGCAUUGUAUUUAGUUA | 0.966 ± 0.031 | 0.0424 ± 0.01
UCCUGGAACAGCUUGCUAUGUAUUUAGUAA | 0.0313 ± 0.0087 | 0.00333 ± 0.002
UCCUGGAACAGCUGCAUAGUAUUUAGUUA | 0.767 ± 0.044 | 0.00757 ± 0.0034
UCCUGGAUGAGCUUGCAUACUAUUUAGAUA | 0.0538 ± 0.017 | 0.00863 ± 0.0041
UCCACCUACAGCUUGCAUAGAAUUUAGAUA | 0.247 ± 0.037 | 0.00935 ± 0.0029
UGGACCUAGUCCUUGCAUAGUAUUUACAAA | 0.0221 ± 0.0084 | 
UGGACCUACUGCUUGCAAAGUAUUUAGUUA | 1.23 ± 0.059 | 0.0383 ± 0.0078
AGGACAUACAGCUUGCAUAGUAUUUAGUUA | 1.32 ± 0.055 | 0.0818 ± 0.012
UCCUCCUACAGCUUGCAUAGUUUUUAGAUA | 0.228 ± 0.036 | 0.00676 ± 0.0025
UCGUCCUACAGCUUGCAUAGUAAUUAGUUA | 0.874 ± 0.027 | 0.0282 ± 0.006
UCCUGGAACAGCUUGCAUAGUUUAUAGUUA | 0.0662 ± 0.011 | 0.0101 ± 0.003
